Laboratory results from PubChem BioAssay.
A number with no mark means an inactive call. For some of these results: Measured potencies and affinities stand elsewhere. The source made the active and inactive calls. Unless noted, how the calls were made is not given here.

Columns and labels:
[1] = antimalarial activity against Dd2 strain (AID 2302;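 active means growth inhibition above 50% at the single 2 µM test dose, taken to imply half-maximal potency below 2 µM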;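 further: 0% = DMSO untreated growth and 100% = chloroquine plus artemisinin killed control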); conditions: P. falciparum Dd2 in RBCs, LDH growth readout, 72 h; at 2 µM; active compounds read high
[2] = human hepatoma cell viability loss – ATP luminescence, cytotoxicity control for P. falciparum antimalarial project, primary screen (AID 2303;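 active means inhibition above 50%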;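 further: 0% = DMSO wells and 100% = digitonin-killed cells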); conditions: HepG2 viability, 24-48 h, at 10 µM, active compounds read high
[3] = target: L-lactate dehydrogenase (Plasmodium falciparum (isolate CDC / Honduras)) (UniProt Q27743); assay: PfLDH activity inhibition – cell lysate, 3D7 strain, counter-screen for P. falciparum growth inhibition project (AID 2304);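 further: 0% = vehicle and 100% = reference inhibitor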; conditions: P. falciparum 3D7 crude extract, LDH APAD/NBT absorbance; at 2 µM; active compounds read high
Chain of L-lactate dehydrogenase (Plasmodium falciparum (isolate CDC / Honduras)) (Q27743 whole entry, looked up): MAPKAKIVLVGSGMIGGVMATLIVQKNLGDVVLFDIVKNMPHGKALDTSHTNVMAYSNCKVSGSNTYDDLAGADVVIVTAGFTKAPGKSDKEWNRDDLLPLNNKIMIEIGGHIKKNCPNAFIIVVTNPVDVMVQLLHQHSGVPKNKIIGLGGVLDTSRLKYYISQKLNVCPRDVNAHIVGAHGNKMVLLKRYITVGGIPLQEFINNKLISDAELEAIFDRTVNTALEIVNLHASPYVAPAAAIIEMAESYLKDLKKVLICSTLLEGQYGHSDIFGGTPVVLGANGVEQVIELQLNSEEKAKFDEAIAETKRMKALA

[4] = inhibition of 3D7 malaria parasite growth – strain 3D7 (AID 2306);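 further: 0% = DMSO wells and 100% = chloroquine plus artemisinin control wells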; conditions: P. falciparum 3D7 erythrocytic growth, LDH absorbance, 72 h; at 2 µM; active compounds read high
[5] = target: Calcium-dependent protein kinase 1 (Plasmodium falciparum (isolate 3D7)) (UniProt P62344); assay: PfCDPK1 kinase inhibitors, biochemical, TCAMS library (AID 1159585; cut-off not given, nearly all actives have IC50 up to about 0.98 µM;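 further: inhibitors leave more ATP so luminescence rises with inhibition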); conditions: recombinant PfCDPK1, Kinase-Glo ATP depletion luminescence
Chain of Calcium-dependent protein kinase 1 (Plasmodium falciparum (isolate 3D7)) (P62344 whole entry, looked up): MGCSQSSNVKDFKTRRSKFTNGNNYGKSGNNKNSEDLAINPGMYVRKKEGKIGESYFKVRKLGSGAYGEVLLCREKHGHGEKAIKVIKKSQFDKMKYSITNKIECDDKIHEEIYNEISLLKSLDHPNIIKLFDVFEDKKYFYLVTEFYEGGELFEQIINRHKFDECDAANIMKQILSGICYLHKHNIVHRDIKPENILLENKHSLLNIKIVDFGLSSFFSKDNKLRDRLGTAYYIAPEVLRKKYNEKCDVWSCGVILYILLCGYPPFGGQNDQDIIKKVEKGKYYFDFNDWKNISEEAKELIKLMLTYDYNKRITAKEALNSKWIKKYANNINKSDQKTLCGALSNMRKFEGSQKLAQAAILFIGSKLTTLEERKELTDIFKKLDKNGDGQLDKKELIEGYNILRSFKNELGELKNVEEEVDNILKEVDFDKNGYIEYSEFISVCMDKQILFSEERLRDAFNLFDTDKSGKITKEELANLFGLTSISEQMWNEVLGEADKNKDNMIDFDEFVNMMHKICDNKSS

[6] = target: Plasmodium falciparum protein kinase 6 (PK6, PF3D7_1337100) (UniProt Q8IDW1); assay: PfPK6 kinase inhibitors, biochemical, TCAMS library (AID 1159586); conditions: recombinant PfPK6, Kinase-Glo ATP depletion luminescence
Chain of Plasmodium falciparum protein kinase 6 (PK6, PF3D7_1337100) (Q8IDW1 1-305): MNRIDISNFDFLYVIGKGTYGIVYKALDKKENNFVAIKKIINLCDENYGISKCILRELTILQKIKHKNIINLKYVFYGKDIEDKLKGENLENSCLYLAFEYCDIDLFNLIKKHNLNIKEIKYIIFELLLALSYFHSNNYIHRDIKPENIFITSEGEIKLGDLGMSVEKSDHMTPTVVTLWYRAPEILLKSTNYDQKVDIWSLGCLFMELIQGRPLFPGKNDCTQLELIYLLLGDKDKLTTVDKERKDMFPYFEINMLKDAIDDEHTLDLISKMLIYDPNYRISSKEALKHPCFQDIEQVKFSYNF

[7] = target: Protein kinase 7 (PK7), Plasmodium falciparum 3D7 (PF3D7_0213400) (UniProt Q7YTF7); assay: inhibition of Plasmodium PK7 catalytic activity – biochemical, TCAMS antimalarial set, Kinase-Glo luminescence (AID 1159587); conditions: recombinant PfPK7, Kinase-Glo ATP depletion luminescence
Chain of Protein kinase 7 (PK7), Plasmodium falciparum 3D7 (PF3D7_0213400) (Q7YTF7 1-343): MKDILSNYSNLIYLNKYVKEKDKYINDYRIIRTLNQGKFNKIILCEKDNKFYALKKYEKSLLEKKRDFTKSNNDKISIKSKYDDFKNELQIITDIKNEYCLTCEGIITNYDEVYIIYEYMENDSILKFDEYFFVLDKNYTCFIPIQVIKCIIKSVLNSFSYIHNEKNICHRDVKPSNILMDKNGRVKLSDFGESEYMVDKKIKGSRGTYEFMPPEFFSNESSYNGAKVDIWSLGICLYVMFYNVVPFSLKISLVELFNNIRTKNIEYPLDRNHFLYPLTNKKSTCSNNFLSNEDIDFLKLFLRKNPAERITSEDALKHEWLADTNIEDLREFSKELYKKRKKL

[8] = target: Calcium-dependent protein kinase 4 (Plasmodium falciparum (isolate 3D7)) (UniProt Q8IBS5); assay: PfCDPK4 kinase inhibitors, biochemical, TCAMS library (AID 1159588; cut-off not given, nearly all actives have IC50 up to about 0.91 µM); conditions: recombinant PfCDPK4, Kinase-Glo ATP depletion luminescence
Chain of Calcium-dependent protein kinase 4 (Plasmodium falciparum (isolate 3D7)) (Q8IBS5 whole entry, looked up): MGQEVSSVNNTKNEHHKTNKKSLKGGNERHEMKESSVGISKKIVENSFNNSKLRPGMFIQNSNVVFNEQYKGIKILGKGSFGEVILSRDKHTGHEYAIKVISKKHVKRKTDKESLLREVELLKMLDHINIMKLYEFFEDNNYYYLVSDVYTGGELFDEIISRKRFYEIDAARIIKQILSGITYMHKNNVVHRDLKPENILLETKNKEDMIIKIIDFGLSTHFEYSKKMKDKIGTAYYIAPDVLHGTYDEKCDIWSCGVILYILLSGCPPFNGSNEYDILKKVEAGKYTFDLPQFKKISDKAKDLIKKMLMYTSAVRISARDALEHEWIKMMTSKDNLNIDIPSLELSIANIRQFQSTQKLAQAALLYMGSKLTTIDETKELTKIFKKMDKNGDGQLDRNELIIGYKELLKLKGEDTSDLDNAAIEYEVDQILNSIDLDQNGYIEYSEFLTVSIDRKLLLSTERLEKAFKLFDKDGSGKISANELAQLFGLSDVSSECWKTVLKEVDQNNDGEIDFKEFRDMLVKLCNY

Row | Structure (SMILES) | growth inhibition [1] | inhibition [2] | inhibition [3] | growth inhibition [4] | outcome [5] | outcome [6] | outcome [7] | outcome [8]
1 | N#Cc1ccc(Cn2ccc3c4c(N)nc(N)nc4ccc32)cc1 | 95% (active) | 64% (active) | 0% | 92% (active) | inactive | inactive | inactive | inactive
2 | Cc1cc(N[C@@H](Cc2ccccc2)C(=O)Nc2ccccc2)nc(Nc2ccccc2)n1 | 69% (active) | 8% | -1% | 101% (active) | inactive | inactive | inactive | inactive
3 | Nc1cccc(CNCc2cccc(-c3ccc(-c4nc5ccc(C(F)(F)F)cc5[nH]4)cc3)c2)c1 | 98% (active) | 6% | 1% | 101% (active) | inactive | inactive | inactive | inactive
4 | O=C(NC1CCN(Cc2ccc3c(c2)OCCO3)CC1)c1ccc(-c2cccc(C(F)(F)F)c2)s1 | 35% | 99% (active) | 5% | 100% (active) | inactive | inactive | inactive | inactive
5 | CC(C)n1ncc2c3c(N)nc(N)nc3ccc21 | 6% | 64% (active) | -3% | 98% (active) | inactive | inactive | inactive | inactive
6 | Cc1[nH]c(C)c(-c2ccc(CCc3cccc(C(F)(F)F)c3)nc2)c(=O)c1Cl | 97% (active) | 28% | -2% | 99% (active) | inactive | inactive | inactive | inactive
7 | Cc1ccc(N(CCC(=N)N)Cc2ccccc2)cc1 | 95% (active) | 6% | -3% | 96% (active) | inactive | inactive | inactive | inactive
8 | CCCc1nc2c(N3CCCN(C(=O)NC4CCCCC4)CC3)cccc2n1Cc1ccccn1 | 10% | 10% | 5% | 89% (active) | inactive | inactive | inactive | inactive
9 | CC(C)COc1ccc(C(O)C(CN2CCCCC2)c2ccccc2)cc1 (stereo not drawn) | 89% (active) | 11% | -11% | 93% (active) | inactive | inactive | inactive | inactive
10 | CCN(CC)CCN(Cc1ccc(-c2ccc(C(F)(F)F)cc2)cc1)C(=O)Cn1c(CCC2CCCCC2)nc(=O)c2ccccc21 | 25% | 32% | 3% | 87% (active) | inactive | inactive | inactive | inactive
11 | CCCCCCCOc1ccc(NC(=O)Nc2ccc(Cn3ncc(N4CCCNCC4)c(Cl)c3=O)cc2)cc1 | 28% | 60% (active) | 2% | 87% (active) | inactive | inactive | inactive | inactive
12 | Cc1cccc2[nH]c(-c3cccc(-c4cccc(NC(=O)N[C@@H]5C[C@H]5c5ccccc5)c4)c3)nc12 | 28% | -4% | -1% | 98% (active) | inactive | inactive | inactive | inactive
13 | NC(=O)C1CCN(Cc2cccc(-c3ccc(-c4nc5ccc(C(F)(F)F)cc5[nH]4)cc3)c2)CC1 | 94% (active) | 7% | 8% | 100% (active) | inactive | inactive | inactive | inactive
14 | COc1ccccc1-c1ccc2nnc(SCC(=O)Nc3ccc4c(c3)OCCO4)n2n1 | 5% | 9% | -7% | 99% (active) | inactive | inactive | inactive | inactive
15 | O=C(Nc1cccc(CN2CCN(Cc3ccc(O)cc3)CC2)c1)c1cc2ccccc2o1 | 12% | 8% | -3% | 81% (active) | inactive | inactive | inactive | inactive
16 | O=C(Nc1cc(Cl)cc(Cl)c1)c1cc(Cl)c(=O)n(Cc2ccc(Cl)cc2)c1 | 57% (active) | 7% | 7% | 89% (active) | inactive | inactive | inactive | inactive
17 | CC1CCN(c2nc(C(=O)Nc3ccc(F)cc3C(F)(F)F)c(C(C)C)s2)CC1 | 66% (active) | 5% | -5% | 101% (active) | inactive | inactive | inactive | inactive
18 | CCCc1ccc(S(=O)(=O)Nc2ccc3c(c2)CCC3)cc1 | -1% | 8% | 1% | 96% (active) | inactive | inactive | inactive | inactive
19 | Cc1cc(O)c(CNC2CCCCC2)cc1C | 95% (active) | 6% | -2% | 95% (active) | inactive | inactive | inactive | inactive
20 | COc1cc(CNCCCCCCNCc2cc(OC)cc3ccccc23)c2ccccc2c1 | 94% (active) | 57% (active) | -5% | 100% (active) | inactive | inactive | inactive | inactive
21 | COc1ccccc1C1CCN(CCCCNC(=O)c2ccc(NC(=O)c3ccc(Cl)cc3)cc2)CC1 | 12% | 21% | 6% | 95% (active) | inactive | inactive | inactive | inactive

Row | Structure (SMILES) | growth inhibition [1] | inhibition [2] | inhibition [3] | growth inhibition [4] | outcome [5] | outcome [6] | outcome [7] | outcome [8]
22 | Nc1nc(N)c2cc(NS(=O)(=O)c3ccc(-c4ccccc4)cc3)ccc2n1 | 54% (active) | 7% | -3% | 102% (active) | inactive | inactive | inactive | inactive
23 | COc1ccc2nccc([C@@H](O)CN3CCC(NCC(O)Cc4ccccc4)CC3)c2c1 (stereo partly drawn) | 6% | 5% | -3% | 98% (active) | inactive | inactive | inactive | inactive
24 | Cc1cc2c(cc1C(F)(F)F)N(C(=O)Nc1cc(OCCN(C(C)C)C(C)C)cc(C(F)(F)F)c1)CC2 | 86% (active) | 42% | -2% | 100% (active) | inactive | inactive | inactive | inactive
25 | CN1CCC(NCc2cccc(-c3nn(C)c4nc(NC5CCCC5)ncc34)c2)CC1 | 44% | 1% | -2% | 98% (active) | inactive | inactive | inactive | inactive
26 | Cc1cc2[nH]c(-c3ccc(C(=O)NCCCN4CCN(c5cccc(Cl)c5)CC4)s3)nc2cc1Cl | 93% (active) | 7% | -1% | 100% (active) | inactive | inactive | inactive | inactive
27 | CCCNCc1ccc(-c2ccc(CN(CCOC)C(=O)c3cccc(C#N)c3)cc2)nc1 | 14% | -2% | -2% | 84% (active) | inactive | inactive | inactive | inactive
28 | COc1ccc(Br)cc1/C=C/C(=O)Nc1cccc(C2CCCN(C)C2)c1 (stereo not drawn) | 30% | 12% | 1% | 99% (active) | inactive | inactive | inactive | inactive
29 | C[C@@H](C(=O)N1CCOCC1)N1CC[C@H](NS(=O)(=O)c2ccc3ccnc(N)c3c2)C1=O | 61% (active) | -6% | -4% | 84% (active) | inactive | inactive | inactive | inactive
30 | COc1ccc2ncc(F)c(CCN3C[C@H](CNCc4cc(F)c5c(c4)NC(=O)CO5)[C@H](O)C3)c2n1 | 23% | 3% | -7% | 94% (active) | inactive | inactive | inactive | inactive
31 | Cc1ccc(Oc2ccc(CNc3nc(Nc4cccc(F)c4)nc(Nc4cccc(F)c4)n3)cc2)cc1 | -2% | -5% | -2% | 86% (active) | inactive | inactive | inactive | inactive
32 | CN1CCc2ccc(NC(=O)Nc3ccc(-c4ccccc4)cc3)cc2C1 | 45% | 24% | 3% | 90% (active) | inactive | inactive | inactive | inactive
33 | CC(O)C1CCCCN1C(=O)c1cccc(-c2cccc(-c3nc4ccc(F)cc4[nH]3)c2)c1 (stereo not drawn) | 99% (active) | 42% | -2% | 101% (active) | inactive | inactive | inactive | inactive
34 | COc1cc2nccc(Nc3ccc(NC(=O)c4ccc(C)cc4)c(O)c3)c2cc1OC | 77% (active) | 96% (active) | 1% | 101% (active) | inactive | inactive | inactive | inactive
35 | O=C(Nc1ccc2ccccc2n1)c1ccccc1-c1ccccc1 | 83% (active) | 14% | 0% | 90% (active) | inactive | inactive | inactive | inactive
36 | O=c1ccc(CNc2nc(NCCc3ccccc3)nc3cc(Cl)ccc23)c[nH]1 | 78% (active) | 21% | 3% | 95% (active) | inactive | inactive | inactive | inactive
37 | COc1cc(OC)c(OC)cc1CN1CCC2(CC1)CN(Cc1ccc(Cl)c(Cl)c1)C(=O)O2 | 94% (active) | 8% | 3% | 90% (active) | inactive | inactive | inactive | inactive
38 | CC(C)C(=O)ONC1=NC(C)(C)N(OCCCOc2cc(Cl)c(Cl)cc2Cl)C(N)=N1 | 96% (active) | 64% (active) | -4% | 95% (active) | inactive | inactive | inactive | inactive
39 | O=C1Nc2cccc3c2C1(CCCCN1CCC(c2c[nH]c4cc(C(F)(F)F)ccc24)CC1)CCC3 (stereo not drawn) | 79% (active) | 99% (active) | 3% | 99% (active) | inactive | inactive | inactive | inactive
40 | Cc1cccc2c(N=NC(=S)N(C)C)c(O)[nH]c12 | 59% (active) | 48% | -5% | 96% (active) | inactive | inactive | inactive | inactive
41 | Cc1ccc(C(=O)Nc2ccc(-c3nc4ccccc4[nH]3)cc2)cc1S(=O)(=O)N1CCOCC1 | 16% | 56% (active) | 4% | 90% (active) | inactive | inactive | inactive | inactive
